According to publication PMC11006913:
Positions count from the first letter of the chain named.

Assays:
Experiment in all cases: PBM; 200 nM protein, PBS
Conditions in all cases: dsDNA, one strand shown
PRRX1 [1] = molecular target: PRRX1 (Homo sapiens, UniProt P54821 80-166, F113S)
HOXA2 = HOXA2 (Homo sapiens, UniProt O43364 129-215, R185T)
MSX2 [2] = molecular target: MSX2 (Homo sapiens, UniProt P35548 130-214, R199I)
PRRX1 [3] = molecular target: PRRX1 (Homo sapiens, UniProt P54821 80-166)
NKX2-6 [4] = molecular target: T1, NKX2-6 (Homo sapiens, UniProt A6NCS4 118-204, R150C)
T1 sequence: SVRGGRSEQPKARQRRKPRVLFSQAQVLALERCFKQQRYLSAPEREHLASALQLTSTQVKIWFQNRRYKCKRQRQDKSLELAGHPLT

ALX1 [5] = molecular target: ALX1 (Homo sapiens, UniProt Q15699 118-204, L144R)
ALX1 (Homo sapiens, UniProt Q15699 118-204, L144R), sequence (Q15699 118-204 L144R): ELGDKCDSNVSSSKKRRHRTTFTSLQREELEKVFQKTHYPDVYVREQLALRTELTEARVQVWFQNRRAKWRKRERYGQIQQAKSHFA

HOXD13 [6] = molecular target: HOXD13 (Homo sapiens, UniProt P35453 263-343, T313R)
HOXD13 (Homo sapiens, UniProt P35453 263-343, T313R), sequence (P35453 263-343 T313R): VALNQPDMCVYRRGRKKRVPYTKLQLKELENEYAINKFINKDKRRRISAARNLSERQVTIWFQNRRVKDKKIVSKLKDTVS

HOXD13 [7] = molecular target: HOXD13 (Homo sapiens, UniProt P35453 263-343)
HOXD13 (Homo sapiens, UniProt P35453 263-343), sequence (P35453 263-343): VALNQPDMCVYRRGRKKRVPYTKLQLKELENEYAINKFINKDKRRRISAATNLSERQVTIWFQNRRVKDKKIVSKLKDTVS

HOXD13 [8] = molecular target: HOXD13 (Homo sapiens, UniProt P35453 263-343, T313A)
HOXD13 (Homo sapiens, UniProt P35453 263-343, T313A), sequence (P35453 263-343 T313A): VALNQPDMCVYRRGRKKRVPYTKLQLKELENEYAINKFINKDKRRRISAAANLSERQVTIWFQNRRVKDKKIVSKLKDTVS

HESX1 [9] = molecular target: HESX1 (Homo sapiens, UniProt Q9UBX0 95-180)
HESX1 (Homo sapiens, UniProt Q9UBX0 95-180), sequence (Q9UBX0 95-180): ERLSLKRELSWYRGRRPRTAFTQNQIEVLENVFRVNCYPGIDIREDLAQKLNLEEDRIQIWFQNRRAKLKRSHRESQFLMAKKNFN

ALX3 [10] = molecular target: ALX3 (Homo sapiens, UniProt O95076 139-225, N203Q)
ALX3 (Homo sapiens, UniProt O95076 139-225, N203Q), sequence (O95076 139-225 N203Q): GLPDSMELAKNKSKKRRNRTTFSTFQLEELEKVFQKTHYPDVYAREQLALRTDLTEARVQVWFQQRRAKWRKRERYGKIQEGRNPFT

ALX3 [11] = molecular target: ALX3 (Homo sapiens, UniProt O95076 139-225)
ALX3 (Homo sapiens, UniProt O95076 139-225), sequence (O95076 139-225): as the sequence (O95076 139-225 N203Q) above, with Q65N counted along it

VAX1 [12] = molecular target: VAX1 (Homo sapiens, UniProt Q5SQQ9 86-172)
VAX1 (Homo sapiens, UniProt Q5SQQ9 86-172), sequence (Q5SQQ9 86-172): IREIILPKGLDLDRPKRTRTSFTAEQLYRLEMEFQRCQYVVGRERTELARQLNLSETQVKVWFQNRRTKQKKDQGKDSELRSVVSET

ALX3 [13] = molecular target: ALX3 (Homo sapiens, UniProt O95076 139-225, L168Q)
ALX3 (Homo sapiens, UniProt O95076 139-225, L168Q), sequence (O95076 139-225 L168Q): as the sequence (O95076 139-225 N203Q) above, with L30Q, Q65N counted along it

ALX3 [14] = molecular target: ALX3 (Homo sapiens, UniProt O95076 139-225, L168V)
ALX3 (Homo sapiens, UniProt O95076 139-225, L168V), sequence (O95076 139-225 L168V): as the sequence (O95076 139-225 N203Q) above, with L30V, Q65N counted along it

VAX1 [15] = molecular target: VAX1 (Homo sapiens, UniProt Q5SQQ9 86-172, T142I)
VAX1 (Homo sapiens, UniProt Q5SQQ9 86-172, T142I), sequence (Q5SQQ9 86-172 T142I): as the sequence (Q5SQQ9 86-172) above, with T57I counted along it

ALX3 [16] = molecular target: ALX3 (Homo sapiens, UniProt O95076 139-225, N203S)
ALX3 (Homo sapiens, UniProt O95076 139-225, N203S), sequence (O95076 139-225 N203S): as the sequence (O95076 139-225 N203Q) above, with Q65S counted along it

VAX1 [17] = molecular target: VAX1 (Homo sapiens, UniProt Q5SQQ9 86-172, K157R)
VAX1 (Homo sapiens, UniProt Q5SQQ9 86-172, K157R), sequence (Q5SQQ9 86-172 K157R): as the sequence (Q5SQQ9 86-172) above, with K72R counted along it

PROP1 [18] = molecular target: PROP1 (Homo sapiens, UniProt O75360 56-141)
PROP1 (Homo sapiens, UniProt O75360 56-141), sequence (O75360 56-141): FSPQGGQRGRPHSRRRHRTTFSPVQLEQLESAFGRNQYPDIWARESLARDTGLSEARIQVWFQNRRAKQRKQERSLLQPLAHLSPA

PROP1 [19] = molecular target: PROP1 (Homo sapiens, UniProt O75360 56-141, R99H)
PROP1 (Homo sapiens, UniProt O75360 56-141, R99H), sequence (O75360 56-141 R99H): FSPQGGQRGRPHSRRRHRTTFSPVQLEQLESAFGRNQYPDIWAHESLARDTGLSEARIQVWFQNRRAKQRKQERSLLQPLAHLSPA

PROP1 [20] = molecular target: PROP1 (Homo sapiens, UniProt O75360 56-141, F88S)
PROP1 (Homo sapiens, UniProt O75360 56-141, F88S), sequence (O75360 56-141 F88S): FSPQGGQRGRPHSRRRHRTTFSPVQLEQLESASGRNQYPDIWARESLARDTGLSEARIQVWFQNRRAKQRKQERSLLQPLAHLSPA

CRX = CRX (Homo sapiens, UniProt O43186 26-111, R41L)
CRX, sequence (O43186 26-111 R41L): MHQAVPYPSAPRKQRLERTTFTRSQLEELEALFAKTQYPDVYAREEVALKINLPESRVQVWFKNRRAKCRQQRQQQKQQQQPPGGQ

HOXB6 [21] = molecular target: HOXB6 (Homo sapiens, UniProt P17509 132-218, K202E)
HOXB6 (Homo sapiens, UniProt P17509 132-218, K202E), sequence (P17509 132-218 K202E): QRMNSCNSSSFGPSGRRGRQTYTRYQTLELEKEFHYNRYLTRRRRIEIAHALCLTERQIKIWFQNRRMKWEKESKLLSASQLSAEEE

HESX1 [22] = molecular target: HESX1 (Homo sapiens, UniProt Q9UBX0 95-180, F115L)
HESX1 (Homo sapiens, UniProt Q9UBX0 95-180, F115L), sequence (Q9UBX0 95-180 F115L): as the sequence (Q9UBX0 95-180) above, with F21L counted along it

HOXB6 [23] = molecular target: HOXB6 (Homo sapiens, UniProt P17509 132-218)
HOXB6 (Homo sapiens, UniProt P17509 132-218), sequence (P17509 132-218): as the sequence (P17509 132-218 K202E) above, with E71K counted along it

PITX2 = PITX2 (Homo sapiens, UniProt Q99697 72-157)
NKX2-6 [24] = molecular target: T2, NKX2-6 (Homo sapiens, UniProt A6NCS4 118-204)
T2 sequence: T1 sequence with C33R

MSX2 [25] = molecular target: MSX2 (Homo sapiens, UniProt P35548 130-214)
MSX2 (Homo sapiens, UniProt P35548 130-214), sequence (P35548 130-214): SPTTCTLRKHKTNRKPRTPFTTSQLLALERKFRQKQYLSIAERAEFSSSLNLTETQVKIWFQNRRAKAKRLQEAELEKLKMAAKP

NKX2-6 [26] = molecular target: T3, NKX2-6 (Homo sapiens, UniProt A6NCS4 118-204, F151L)
T3 sequence: T1 sequence with C33R, F34L

MSX2 [27] = molecular target: MSX2 (Homo sapiens, UniProt P35548 130-214, F161Y)
MSX2 (Homo sapiens, UniProt P35548 130-214, F161Y), sequence (P35548 130-214 F161Y): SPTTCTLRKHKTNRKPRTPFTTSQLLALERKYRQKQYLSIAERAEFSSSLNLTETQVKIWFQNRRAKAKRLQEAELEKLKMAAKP

ALX4 = ALX4 (Homo sapiens, UniProt Q9H161 200-286, Q225E)
ALX4, sequence (Q9H161 200-286 Q225E): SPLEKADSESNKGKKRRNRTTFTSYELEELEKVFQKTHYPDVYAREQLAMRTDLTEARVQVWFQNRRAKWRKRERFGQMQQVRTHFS

ALX1 [28] = molecular target: ALX1 (Homo sapiens, UniProt Q15699 118-204, L144V)
ALX1 (Homo sapiens, UniProt Q15699 118-204, L144V), sequence (Q15699 118-204 L144V): as the sequence (Q15699 118-204 L144R) above, with R27V counted along it

PAX4 = molecular target: T4, PAX4 (Homo sapiens, UniProt O43316 9-242, R200Q)
T4 sequence: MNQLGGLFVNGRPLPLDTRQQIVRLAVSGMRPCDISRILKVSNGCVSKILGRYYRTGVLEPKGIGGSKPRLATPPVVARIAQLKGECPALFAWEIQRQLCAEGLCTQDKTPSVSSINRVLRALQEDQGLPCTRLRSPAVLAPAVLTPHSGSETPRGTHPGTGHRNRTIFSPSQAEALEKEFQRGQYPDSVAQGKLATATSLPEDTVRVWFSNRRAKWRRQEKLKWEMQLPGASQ

SHOX = SHOX (Homo sapiens, UniProt O15266 103-189, R173C)
SHOX, sequence (O15266 103-189 R173C): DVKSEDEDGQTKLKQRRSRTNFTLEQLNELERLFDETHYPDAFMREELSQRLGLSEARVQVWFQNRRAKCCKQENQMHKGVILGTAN

HESX1 [29] = molecular target: HESX1 (Homo sapiens, UniProt Q9UBX0 95-180, R109Q)
HESX1 (Homo sapiens, UniProt Q9UBX0 95-180, R109Q), sequence (Q9UBX0 95-180 R109Q): as the sequence (Q9UBX0 95-180) above, with R15Q counted along it

ALX1 [30] = molecular target: ALX1 (Homo sapiens, UniProt Q15699 118-204)
ALX1 (Homo sapiens, UniProt Q15699 118-204), sequence (Q15699 118-204): as the sequence (Q15699 118-204 L144R) above, with R27L counted along it

PRRX1 (Homo sapiens, UniProt P54821 80-166, F113S), sequence (P54821 80-166 F113S): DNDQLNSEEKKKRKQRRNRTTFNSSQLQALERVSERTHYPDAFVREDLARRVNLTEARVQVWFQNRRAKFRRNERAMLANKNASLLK
PRRX1 (Homo sapiens, UniProt P54821 80-166), sequence (P54821 80-166): as the sequence (P54821 80-166 F113S) above, with S34F counted along it
MSX2 (Homo sapiens, UniProt P35548 130-214, R199I), sequence (P35548 130-214 R199I): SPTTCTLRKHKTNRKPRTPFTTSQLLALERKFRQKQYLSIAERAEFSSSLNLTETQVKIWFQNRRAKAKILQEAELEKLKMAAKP
HOXA2, sequence (O43364 129-215 R185T): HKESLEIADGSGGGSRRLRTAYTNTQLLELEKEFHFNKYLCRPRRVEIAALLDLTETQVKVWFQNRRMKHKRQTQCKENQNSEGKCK

Sequence: ACTAATCA
- binding signal (PRRX1 [1]): 10.9 upbm affinity estimate (log intensity, higher = more binding, comparable within an allelic series)
- binding signal (HOXA2): 12.5 upbm affinity estimate (log intensity, higher = more binding, comparable within an allelic series)
- binding signal (MSX2 [2]): 11.2 upbm affinity estimate (log intensity, higher = more binding, comparable within an allelic series)
- binding signal (PRRX1 [3]): 13.2 upbm affinity estimate (log intensity, higher = more binding, comparable within an allelic series)

Sequence: CACGTGGC
- binding signal (PRRX1 [1]): 9.17 upbm affinity estimate (log intensity, higher = more binding, comparable within an allelic series)
- binding signal (NKX2-6 [4]): 9.61 upbm affinity estimate (log intensity, higher = more binding, comparable within an allelic series)
- binding signal (PRRX1 [3]): 9.4 upbm affinity estimate (log intensity, higher = more binding, comparable within an allelic series)

Sequence: TTAATCAA
- binding signal (PRRX1 [1]): 11.1 upbm affinity estimate (log intensity, higher = more binding, comparable within an allelic series)
- binding signal (ALX1 [5]): 11.2 upbm affinity estimate (log intensity, higher = more binding, comparable within an allelic series)
- binding signal (PRRX1 [3]): 13.3 upbm affinity estimate (log intensity, higher = more binding, comparable within an allelic series)

Sequence: GGCCTACC
- binding signal (PRRX1 [1]): 9.31 upbm affinity estimate (log intensity, higher = more binding, comparable within an allelic series)
- binding signal (HOXD13 [6]): 9.55 upbm affinity estimate (log intensity, higher = more binding, comparable within an allelic series)
- binding signal (HOXD13 [7]): 9.49 upbm affinity estimate (log intensity, higher = more binding, comparable within an allelic series)
- binding signal (HOXD13 [8]): 9.59 upbm affinity estimate (log intensity, higher = more binding, comparable within an allelic series)
- binding signal (PRRX1 [3]): 9.37 upbm affinity estimate (log intensity, higher = more binding, comparable within an allelic series)

Sequence: CGTAAGTA
- binding signal (PRRX1 [1]): 10 upbm affinity estimate (log intensity, higher = more binding, comparable within an allelic series)
- binding signal (HESX1 [9]): 7.17 upbm affinity estimate (log intensity, higher = more binding, comparable within an allelic series)
- binding signal (PRRX1 [3]): 11 upbm affinity estimate (log intensity, higher = more binding, comparable within an allelic series)

Sequence: AGCCGGGC
- binding signal (PRRX1 [1]): 8.99 upbm affinity estimate (log intensity, higher = more binding, comparable within an allelic series)
- binding signal (ALX3 [10]): 7.69 upbm affinity estimate (log intensity, higher = more binding, comparable within an allelic series)
- binding signal (ALX3 [11]): 7.71 upbm affinity estimate (log intensity, higher = more binding, comparable within an allelic series)
- binding signal (VAX1 [12]): 7 upbm affinity estimate (log intensity, higher = more binding, comparable within an allelic series)
- binding signal (ALX3 [13]): 7.68 upbm affinity estimate (log intensity, higher = more binding, comparable within an allelic series)
- binding signal (ALX3 [14]): 7.64 upbm affinity estimate (log intensity, higher = more binding, comparable within an allelic series)
- binding signal (VAX1 [15]): 7.24 upbm affinity estimate (log intensity, higher = more binding, comparable within an allelic series)
- binding signal (ALX3 [16]): 7.72 upbm affinity estimate (log intensity, higher = more binding, comparable within an allelic series)
- binding signal (PRRX1 [3]): 9.33 upbm affinity estimate (log intensity, higher = more binding, comparable within an allelic series)
- binding signal (VAX1 [17]): 6.91 upbm affinity estimate (log intensity, higher = more binding, comparable within an allelic series)

Sequence: GTCCCCCA
- binding signal (PRRX1 [1]): 9.39 upbm affinity estimate (log intensity, higher = more binding, comparable within an allelic series)
- binding signal (NKX2-6 [4]): 9.42 upbm affinity estimate (log intensity, higher = more binding, comparable within an allelic series)
- binding signal (PRRX1 [3]): 9.22 upbm affinity estimate (log intensity, higher = more binding, comparable within an allelic series)

Sequence: CCCAAAGG
- binding signal (PRRX1 [1]): 9.18 upbm affinity estimate (log intensity, higher = more binding, comparable within an allelic series)
- binding signal (HOXD13 [6]): 9.56 upbm affinity estimate (log intensity, higher = more binding, comparable within an allelic series)
- binding signal (HOXD13 [7]): 9.54 upbm affinity estimate (log intensity, higher = more binding, comparable within an allelic series)
- binding signal (HOXD13 [8]): 9.58 upbm affinity estimate (log intensity, higher = more binding, comparable within an allelic series)
- binding signal (PRRX1 [3]): 9.15 upbm affinity estimate (log intensity, higher = more binding, comparable within an allelic series)

Sequence: GCAAGGCC
- binding signal (PRRX1 [1]): 9.45 upbm affinity estimate (log intensity, higher = more binding, comparable within an allelic series)
- binding signal (PRRX1 [3]): 9.29 upbm affinity estimate (log intensity, higher = more binding, comparable within an allelic series)

Sequence: ACGCGCGG
- binding signal (PRRX1 [1]): 9.42 upbm affinity estimate (log intensity, higher = more binding, comparable within an allelic series)
- binding signal (PRRX1 [3]): 9.29 upbm affinity estimate (log intensity, higher = more binding, comparable within an allelic series)

Sequence: CTTAATCA
- binding signal (PRRX1 [1]): 10.9 upbm affinity estimate (log intensity, higher = more binding, comparable within an allelic series)
- binding signal (PROP1 [18]): 10.5 upbm affinity estimate (log intensity, higher = more binding, comparable within an allelic series)
- binding signal (PROP1 [19]): 9.83 upbm affinity estimate (log intensity, higher = more binding, comparable within an allelic series)
- binding signal (PROP1 [20]): 7.41 upbm affinity estimate (log intensity, higher = more binding, comparable within an allelic series)
- binding signal (PRRX1 [3]): 13 upbm affinity estimate (log intensity, higher = more binding, comparable within an allelic series)

Sequence: CTATAATC
- binding signal (PRRX1 [1]): 10.5 upbm affinity estimate (log intensity, higher = more binding, comparable within an allelic series)
- binding signal (CRX): 12.5 upbm affinity estimate (log intensity, higher = more binding, comparable within an allelic series)
- binding signal (PRRX1 [3]): 12.5 upbm affinity estimate (log intensity, higher = more binding, comparable within an allelic series)

Sequence: AAATAATT
- binding signal (PRRX1 [1]): 11.1 upbm affinity estimate (log intensity, higher = more binding, comparable within an allelic series)
- binding signal (HOXB6 [21]): 9.97 upbm affinity estimate (log intensity, higher = more binding, comparable within an allelic series)
- binding signal (HESX1 [22]): 7.74 upbm affinity estimate (log intensity, higher = more binding, comparable within an allelic series)

Sequence: GTCCCCAC
- binding signal (PRRX1 [1]): 9.29 upbm affinity estimate (log intensity, higher = more binding, comparable within an allelic series)
- binding signal (HOXB6 [21]): 9.01 upbm affinity estimate (log intensity, higher = more binding, comparable within an allelic series)
- binding signal (PRRX1 [3]): 9.35 upbm affinity estimate (log intensity, higher = more binding, comparable within an allelic series)
- binding signal (HOXB6 [23]): 9.13 upbm affinity estimate (log intensity, higher = more binding, comparable within an allelic series)

Sequence: ACGTTGCG
- binding signal (PRRX1 [1]): 9.5 upbm affinity estimate (log intensity, higher = more binding, comparable within an allelic series)
- binding signal (PITX2): 7.94 upbm affinity estimate (log intensity, higher = more binding, comparable within an allelic series)
- binding signal (PRRX1 [3]): 9.22 upbm affinity estimate (log intensity, higher = more binding, comparable within an allelic series)

Sequence: ACGCCCCG
- binding signal (PRRX1 [1]): 9.23 upbm affinity estimate (log intensity, higher = more binding, comparable within an allelic series)
- binding signal (MSX2 [2]): 9.45 upbm affinity estimate (log intensity, higher = more binding, comparable within an allelic series)
- binding signal (ALX3 [10]): 7.74 upbm affinity estimate (log intensity, higher = more binding, comparable within an allelic series)
- binding signal (NKX2-6 [24]): 9.2 upbm affinity estimate (log intensity, higher = more binding, comparable within an allelic series)
- binding signal (MSX2 [25]): 9.36 upbm affinity estimate (log intensity, higher = more binding, comparable within an allelic series)
- binding signal (ALX3 [11]): 7.57 upbm affinity estimate (log intensity, higher = more binding, comparable within an allelic series)
- binding signal (ALX3 [13]): 7.68 upbm affinity estimate (log intensity, higher = more binding, comparable within an allelic series)
- binding signal (NKX2-6 [26]): 9.33 upbm affinity estimate (log intensity, higher = more binding, comparable within an allelic series)
- binding signal (ALX3 [14]): 7.67 upbm affinity estimate (log intensity, higher = more binding, comparable within an allelic series)
- binding signal (MSX2 [27]): 9.41 upbm affinity estimate (log intensity, higher = more binding, comparable within an allelic series)
- binding signal (ALX3 [16]): 7.73 upbm affinity estimate (log intensity, higher = more binding, comparable within an allelic series)
- binding signal (PRRX1 [3]): 9.08 upbm affinity estimate (log intensity, higher = more binding, comparable within an allelic series)

Sequence: AATTAAAC
- binding signal (PRRX1 [1]): 11.1 upbm affinity estimate (log intensity, higher = more binding, comparable within an allelic series)
- binding signal (ALX4): 12.8 upbm affinity estimate (log intensity, higher = more binding, comparable within an allelic series)
- binding signal (ALX1 [28]): 11.3 upbm affinity estimate (log intensity, higher = more binding, comparable within an allelic series)
- binding signal (PAX4): 11.8 upbm affinity estimate (log intensity, higher = more binding, comparable within an allelic series)
- binding signal (SHOX): 9.29 upbm affinity estimate (log intensity, higher = more binding, comparable within an allelic series)
- binding signal (ALX1 [5]): 11 upbm affinity estimate (log intensity, higher = more binding, comparable within an allelic series)
- binding signal (HESX1 [29]): 8.69 upbm affinity estimate (log intensity, higher = more binding, comparable within an allelic series)
- binding signal (ALX3 [13]): 10.2 upbm affinity estimate (log intensity, higher = more binding, comparable within an allelic series)
- binding signal (ALX3 [14]): 9.91 upbm affinity estimate (log intensity, higher = more binding, comparable within an allelic series)
- binding signal (ALX1 [30]): 12 upbm affinity estimate (log intensity, higher = more binding, comparable within an allelic series)
